In the library only some 6% were active in any assay of this set; here they are far more common.
D1 agonist – agonists of human D1 dopamine receptor; HEK293 T-REx D1 cells, calcium flux, agonist mode; activation, % at 2 µM; 360,000 compounds, 1% hits; in the data active = activation above about 30%
Target sequence (P21728 whole entry, looked up): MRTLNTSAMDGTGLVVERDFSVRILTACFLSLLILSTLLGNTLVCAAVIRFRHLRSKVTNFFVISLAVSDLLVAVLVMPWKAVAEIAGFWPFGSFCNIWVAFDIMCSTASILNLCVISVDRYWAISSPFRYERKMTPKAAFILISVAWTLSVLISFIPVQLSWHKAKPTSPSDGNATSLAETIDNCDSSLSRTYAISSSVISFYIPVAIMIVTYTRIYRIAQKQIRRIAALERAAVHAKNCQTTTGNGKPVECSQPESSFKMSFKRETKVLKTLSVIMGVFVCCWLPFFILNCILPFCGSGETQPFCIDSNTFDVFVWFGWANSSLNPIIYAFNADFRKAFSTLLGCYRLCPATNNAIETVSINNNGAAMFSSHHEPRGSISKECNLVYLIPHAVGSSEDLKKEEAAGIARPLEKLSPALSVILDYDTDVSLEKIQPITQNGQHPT
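Tetracycline-induced HEK293 TREx D1 cells, force-coupled to calcium signalling, were dye-loaded with a no-wash calcium kit. Compound was pin-added after a 10 s baseline. Fluorescence was read kinetically at 1 cycle/s for 180 s, with calcium rises flagged as agonism.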
D1 antagonist – antagonists of human D1 dopamine receptor; HEK293 TREx D1 cells, calcium flux, dopamine EC80; hits give low values; AID 504652; activity change, negative = inhibition, % at 10 µM; 360,000 compounds, 3.2% hits; P21728; in the data active = activity change below about -30%
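Cells carrying a force-coupled, tetracycline-inducible human D1 receptor report calcium flux. Each well gets a 10 s baseline, compound with 180 s monitoring, then an EC80 dopamine stimulus with a second 180 s kinetic read.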
D1 PAM – enhances dopamine response at the human D1 receptor. potentiation, % at 10 µM. 360,000 compounds, 0.036% hits. AID 504651. HEK293 TREx D1 cells, calcium flux, dopamine EC20 potentiation. P21728; in the data active = potentiation above about 30%
D3 ag – activates the human D3 dopamine receptor. D3R DiscoveRx beta-arrestin cells, luminescence, 90 min. 410,000 compounds, 0.58% hits. AID 652048. P35462. max activation, %; in the data active = max activation above about 30%
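Agonist mode: compounds and dopamine controls were applied to plated cells for 90 min at 37 degrees C after an overnight attachment at 1500 cells/well. Luminescent read-out followed 30 - 60 minutes at room temperature with DiscoveRx detection reagent.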
D3 antag – antagonists of human D3 dopamine receptor. 360,000 compounds, 2.5% hits. max response, negative = inhibition, %. P35462. D3R cells, DiscoveRx beta-arrestin luminescence, antagonist mode; hits give low values; in the data active = max response below about -50%; inconclusive = no clear call, values can overlap the other calls
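Cells expressing the human receptor were seeded at 1500 cells/well, incubated overnight at 37 degrees C in 5% CO2, then exposed to library compounds with dopamine controls for 90 minutes at 37 degrees C before luminescent detection.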
Each line names hits and unclear results; the compound was inactive in the other large screens.

O=c1c2ccccc2n(Cc2c(F)cccc2Cl)c(=O)n1CCc1ccccc1	none (no result: D3 antag)
CCN(C[C@H]1N[C@@](Cc2ccccc2)(C(=O)OC)[C@H]2C(=O)N(Cc3ccccc3)C(=O)[C@@H]12)S(=O)(=O)c1ccccc1	D3 antag -72 (no result: D1 agonist, D1 antagonist, D1 PAM)
COc1ccc(OC)c(NC2=NC3(CCCCC3)N=C(N)N2)c1	D1 antagonist -54, D3 antag -55
COc1ccc(NC(=O)COC(=O)c2cc(SC)ccc2Cl)c(OC)c1	D3 ag 32
CCOc1ccc(N2CC(NC(=O)c3cc4ccccc4o3)CC2=O)cc1 (configuration not stated)	none (no result: D1 antagonist, D3 antag)
Cc1ccc(-n2ncc3c(N4CCCC4)ncnc32)c(C)c1	D3 antag inconclusive
Cc1ccc2nc3c(cc(C#N)c(=O)n3-c3nnc(SCc4ccc(F)cc4)s3)c(=O)n2c1	none (no result: D3 antag)
O=C(CCC(=O)N1CCSc2ccccc21)Nc1cccc(F)c1	D1 antagonist -31
COc1ccc(C(=O)OCC(=O)N2CCCC2=O)c(OC)c1	D3 antag -56
O=C(Cc1ccccc1F)Nc1ccc(SC(F)F)cc1	none
COc1ccc(CCNc2nc(C)nc3c2nnn3Cc2ccccc2)cc1	D1 antagonist -57
O=C(NCCS(=O)(=O)NCc1ccccc1)c1ccccc1	none
COc1ccc(NC(=O)CN2CCC(C(N)=O)(N3CCCCC3)CC2)c(OC)c1	D1 antagonist -37.2
Cc1ccc(/C(C#N)=C\c2ccc(N3CCOCC3)o2)cc1	D3 antag -65
COc1ccc2c(c1)-c1c(sn(-c3ccc(OC)c(OC)c3)c1=S)C(C)(C)N2	D3 antag -58.6
COc1cccc(NC(=O)c2sc3nc(C)c(C(=O)Nc4ccc(C)cc4C)c(-c4ccc(C)o4)c3c2N)c1	none (no result: D3 antag)
CCN1C(=O)c2cccc3c(N)ccc(c23)C1=O	D1 agonist 231
Cn1c(=O)c([N+](=O)[O-])c(-n2ccnc2)c2ccccc21	D3 antag -51
O=C1C(=O)N(Cc2ccco2)C(c2cccc(Cl)c2)/C1=C(\O)c1ccc2c(c1)OCCO2 (configuration not stated)	D1 antagonist -52.8
OC(COc1ccc2c(c1)OCO2)CN1CCc2ccccc2C1 (configuration not stated)	D3 antag -78
Cc1cccc(-c2noc(-c3ccc(N4CCN(C)CC4)c([N+](=O)[O-])c3)n2)c1	none (no result: D3 antag)
Cc1ccc(C(C)C)c(OCC(O)CN2CCN(CCO)CC2)c1 (configuration not stated)	none
C=CCn1c(SCC(=O)Nc2ccc(O)cc2)nc2sc(CC)cc2c1=O	D1 antagonist -31.5
COc1ccc(N2CCN(CC(O)COCc3ccccc3)CC2)cc1 (configuration not stated)	none
O=C(O)c1ccccc1C(=O)N1CCN(Cc2ccc3c(c2)OCO3)CC1	none
CCn1c(=O)cc(SCC(=O)NCCN2CCN(Cc3ccccc3)CC2)c2ccccc21	D1 antagonist -33
CCN(CC)CCCNC(=O)CCCn1c(=O)[nH]c2ccc(Br)cc2c1=O	D1 antagonist -31.0 (no result: D3 antag)
O=S(=O)(NCC(c1cccs1)S(=O)(=O)c1ccccc1)c1ccc(F)cc1 (configuration not stated)	none (no result: D1 antagonist, D3 antag)
FC(F)(F)c1nnc(Nc2ccc(Cl)cc2)s1	D1 antagonist -30.0
O=S(=O)(c1c(F)cccc1F)N1CCN(S(=O)(=O)c2c(F)cccc2F)CC1	D1 antagonist -30 (no result: D3 ag, D3 antag)
Cc1cc2nc3s/c(=C/c4ccc(-c5ccccc5C(=O)O)o4)c(=O)n3c2cc1C	D1 agonist 142.0, D1 antagonist -37.8
COc1cc(-c2noc(C3CC(=O)N(c4cc(C)ccc4C)C3)n2)cc(OC)c1OC (configuration not stated)	none (no result: D3 antag)
CCCCCCCCNCCS(=O)(=O)NCc1ccc(OC)cc1	D3 antag -63 (no result: D1 agonist, D1 antagonist, D1 PAM)
CCOc1cc(/C=C2\CCCc3c2nc2ccccc2c3C(=O)O)ccc1OC	D1 agonist 411
COc1ccc(Cn2c(=O)c3oc4ccccc4c3n(Cc3ccc(F)cc3)c2=O)cc1	none (no result: D3 antag)
COc1ccc(OCC(=O)OCC(=O)NC2CC2)cc1	none
CCOC(=O)CCN(Cc1ccccc1)S(=O)(=O)c1csc(C(N)=O)c1	none
COc1ccc(/C=C/C(=O)OCC(=O)c2c(N)n(C)c(=O)n(C)c2=O)cc1	D1 antagonist -32
O=C(CC1NCCc2ccccc21)Nc1ccc(Cl)cc1 (configuration not stated)	D3 antag -87
CCOC(=O)c1c(C)c(-c2ccccc2)n(CC(=O)NCCc2cccc(C)c2)c1C	none (no result: D3 antag)
COc1ccc(S(=O)(=O)N2CCCCC2)cc1-n1cnnn1	none
CSCCC(NC(=O)c1ccccc1)C(=O)NC1CC1 (configuration not stated)	D3 ag 33.9
Cc1ccccc1-c1noc(-c2cc(C(C)C)[nH]n2)n1	none (no result: D3 antag)
Cc1cc(NC(=O)CCSc2ccccc2)ccc1Br	D1 antagonist -30
Cc1ccc(NC(=O)C2CCN(c3cc(C)nc4c(-c5ccc(Cl)cc5)c(C)nn34)CC2)c(C)c1	none (no result: D3 antag)
O=C1CC(c2ccccc2)Cc2[nH]c(=O)c(C(=O)Nc3ccc(OC(F)(F)F)cc3)cc21 (configuration not stated)	none (no result: D3 antag)
CN(C)c1nc(Cl)nc(NCCOc2ccccc2)n1	D1 agonist 80.5
COc1ccc(OC)c(S(=O)(=O)NCc2ccc3c(c2)CCN3C(=O)c2cccc(C)c2)c1	none (no result: D3 antag)
O=C(CCc1cn(Cc2ccccc2Cl)c2ccccc12)NC1CCCCC1	none (no result: D3 antag)
CN(C(=O)c1ccccc1OCc1ccc(Cl)cc1)c1ccccc1	none
COc1ccc(C(CNC(=O)c2ccc(-n3cnnn3)cc2)N2CCOCC2)cc1 (configuration not stated)	D1 antagonist -47.0
O=C(CCCCN1CCCCC1)c1ccc2c(c1)Cc1ccccc1-2	D1 agonist 31, D1 antagonist -36
Cc1ccc2nc(/C(C#N)=C\c3ccc(N4CCOCC4)o3)[nH]c2c1	none
Cc1cc(NC(=O)CSCC(=O)Nc2ccccc2Oc2ccccc2)no1	D1 antagonist -37.2
O=C(NCCCN1CCCC1=O)c1cccc(N2CCCC2=O)c1	none
CC[C@H](C)[C@H]1CNC(=S)N1CC1CCN(CCC23CC4CC(CC(C4)C2)C3)CC1	D3 antag -83.0 (no result: D1 agonist, D1 antagonist, D1 PAM)
CCOC(=O)C1CCCN(C2=NC(=O)/C(=C/c3ccc(N(C)C)cc3)S2)C1 (configuration not stated)	D1 agonist 60
Cc1ccc(-n2ncc3c(NCCCc4ccccc4)ncnc32)cc1	none (no result: D3 antag)
COC(=O)c1sc2cccc(F)c2c1S(=O)(=O)Nc1cc(C)c(Cl)cc1OC	none (no result: D3 antag)
COc1ccccc1NC(=O)CN1C(=O)c2cccc3cccc1c23	none (no result: D3 antag)
CCc1ccc(NCc2cc3ccc(OC)cc3n(CC(=O)Nc3ccccc3OC)c2=O)cc1	none (no result: D3 antag)
CN(C(=O)Cn1c(=O)n(Cc2ccc(C(=O)NCc3ccc4c(c3)OCO4)cc2)c(=O)c2ccccc21)c1ccccc1	none (no result: D3 antag)
CCN(CC)c1ccc(/C=C2/C(=O)ON=C2C)cc1	none
Cc1cc(C)c(C)c(OCCOCCN2CCN(C)CC2)c1	none
CCOC(=O)Cc1ccc(NC(=O)N2CCc3c(sc4c3CCCC4)C2c2ccc(F)cc2)cc1 (configuration not stated)	none (no result: D3 antag)

From PubChem
